The inhibition is the change of the read-out against control, counted positive when it falls.

Holding throughout (type): functional
The target of test [1] is Solute carrier family 2, facilitated glucose transporter member 1 (Homo sapiens) (UniProt P11166). Description: ST_JUDE_LEISH: Cytotoxicity at 2uM final concentration against transgenic Leishmania Mexicana promastigotes LmGLUT1 that are glucose transport deficient and complemented with the human glucose transporter GLUT1. Activity is measured by DNA content using SYBR green in vitro.

Test [2] deals with Hexose transporter 1 (Plasmodium falciparum) (UniProt O97467). Briefly: ST_JUDE_LEISH: Cytotoxicity at 2uM final concentration against transgenic Leishmania Mexicana promastigotes LmPfHT that are glucose transport deficient and complemented with the Plasmodium falciparum hexose transporter. Activity is measured by DNA content using SYBR green in vitro.
Test [3] concerns the target Glucose transporter (Leishmania mexicana) (UniProt O61059). Description: ST_JUDE_LEISH: Cytotoxicity at 2uM final concentration against transgenic Leishmania Mexicana promastigotes LmGT2 that are glucose transport deficient and complemented with the L. Mexicana glucose transporter 2. Activity is measured by DNA content using SYBR green in vitro.

Chain of Solute carrier family 2, facilitated glucose transporter member 1 (Homo sapiens) (P11166 whole entry): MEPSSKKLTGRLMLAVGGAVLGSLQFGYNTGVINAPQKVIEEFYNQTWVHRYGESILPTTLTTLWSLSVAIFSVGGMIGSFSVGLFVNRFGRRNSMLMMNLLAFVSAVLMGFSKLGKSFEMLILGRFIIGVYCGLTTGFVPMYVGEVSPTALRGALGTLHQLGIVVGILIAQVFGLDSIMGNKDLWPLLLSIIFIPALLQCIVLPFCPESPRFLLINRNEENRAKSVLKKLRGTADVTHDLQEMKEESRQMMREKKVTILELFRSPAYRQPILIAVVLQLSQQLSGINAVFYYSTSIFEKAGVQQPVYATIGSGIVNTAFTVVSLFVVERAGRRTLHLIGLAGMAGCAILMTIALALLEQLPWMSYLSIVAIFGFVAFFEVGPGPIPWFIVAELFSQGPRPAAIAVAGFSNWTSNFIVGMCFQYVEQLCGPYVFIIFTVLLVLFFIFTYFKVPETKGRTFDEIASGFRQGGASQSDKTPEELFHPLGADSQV

As to `CS(=O)(=O)c1ccccc1CNC(=O)c1ccc(-c2ccc(-c3nc4cc(C(F)(F)F)ccc4[nH]3)s2)cc1`, the inhibition in test [1] is 7.56%; in test [2], 2.99%; in test [3], 0.84%.

As to `O=C(NC1CCN(Cc2ccc(O)cc2)CC1)c1ccc(Cl)c(Cl)c1`, the inhibition in test [1] is 4.53%; in test [2], 4.25%; in test [3], -3.12%.

Consider `Cc1c2c(nn1-c1ccccc1)C(c1ccccc1)N(c1ccccc1)C2=O` (stereo not given), for which the inhibition in test [1] was -0.43%; in test [2] it was 0.43%; in test [3] it was 0.75%.

Take `CCc1cc(OC)ccc1C1CCN(CCCCNC(=O)c2ccc(NC(=O)c3ccc(Cl)cc3)cc2)CC1`: the inhibition is 3.47% in test [1], 5.73% in test [2] and -1.82% in test [3].

Regarding `Cc1cc(C2CCN(CCCCNC(=O)c3ccc(NC(=O)c4ccc(Cl)cc4)cc3)CC2)c(C)cc1OCc1ccncc1`, the figures for the inhibition in test [1], in test [2] and in test [3] were 8.72%, 7.09% and 7.42%, respectively.

Regarding `CCCc1cc(NC2CCN(C)CC2)nc(Nc2ccc(C)cc2)n1`, the inhibition in test [1] is 5.35%; in test [2], 3.28%; in test [3] it was 2.46%.

Consider `Nc1ncc(-c2ccc3nccc(-c4ccncc4)c3c2)cc1S(=O)(=O)N1CCOCC1`, for which the inhibition is 5.11% in test [1], 3.05% in test [2] and 1.27% in test [3].

Turning to `COc1ccc2nccc([C@@H](O)CN3CCC(NCc4cc5ccc(C#N)cc5[nH]4)CC3)c2c1`, the inhibition in test [1] stood at 13.5%; in test [2], 12.8%; in test [3], 9.02%.

Turning to `O=C(CCc1c[nH]cn1)Nc1cccc(-c2ccc(-c3nc4cc(F)ccc4[nH]3)cc2)c1`, the values for the inhibition in test [1], in test [2] and in test [3] were 16.3%, 13.1% and 16.6%, respectively.

With `c1ccc(-c2cc(NCc3cccc4ccccc34)c3[nH]ncc3n2)cc1`, the inhibition in test [1] turned out to be 5.11%; in test [2] it was 5.96%; in test [3] it was 6.54%.

As for `C[C@@H](N)C#Cc1cc2c(Nc3ccc(OCc4cccc(F)c4)c(Cl)c3)ncnc2s1`, the inhibition turned out to be 2.5% in test [1], 4.76% in test [2] and 2.27% in test [3].

With `O=C(/C=C/c1ccc([N+](=O)[O-])cc1)N1CCC(CCN2CCC(c3c[nH]c4ccccc34)CC2)CC1`, the inhibition in test [1] is 2.33%; in test [2], 3.09%; in test [3] it was 2.47%.

Turning to `O=C(c1cc(-c2ccco2)n[nH]1)N1CCN(S(=O)(=O)c2ccc(Br)cc2)CC1`, the results for the inhibition in test [1], in test [2] and in test [3] were 10.8%, 10.2% and 7.48%, respectively.

Consider `COc1cc2nccc(Nc3cccc(Oc4ccccc4)c3)c2cc1OC`, for which the inhibition in test [1] was 12.8%; in test [2], 14.4%; in test [3], 9.3%.

Turning to `CCc1cn(CCc2ccccc2)c2ccc(C(=O)N[C@@H](Cc3ccccc3)[C@H](O)CNC(C)(C)CCCC(C)C)cc12`, the inhibition was -1.76% in test [1], -1.07% in test [2] and -2.99% in test [3].

In the case of `CC(C)(C)c1ccc(CN2CCC(CNC(=O)c3cc(-c4ccccc4C(F)(F)F)cs3)C2)cc1` (stereo not given), the inhibition in test [1] is 1.63%; in test [2] it was 3.76%; in test [3], 1.21%.

In the case of `Cc1cccc2nc(-c3ccc(-c4ccc(CN5CCN(c6cnccn6)CC5)cc4)s3)[nH]c12`, the inhibition in test [1] worked out at 11.9%; in test [2] it was 9.41%; in test [3] it was 9.78%.

Consider `COc1ccccc1CN1CCC(NC(=O)c2ccc(-c3cccc(Cl)c3)s2)CC1`, for which the values for the inhibition in test [1], in test [2] and in test [3] were 8.99%, 8.66% and 2.23%, respectively.

Regarding `CN1CCN(C(C(=O)NCc2cc(Cl)cc(Cl)c2)c2ccccc2-c2ccsc2)CC1` (stereo not given), the results for the inhibition in test [1], in test [2] and in test [3] were 4.67%, 5.51% and 4.6%, respectively.

With `CCc1cccc2c(C#N)cn(CC(=O)NCCc3ccccc3)c12`, the inhibition in test [1] worked out at 6.99%; in test [2], 9.88%; in test [3] it was 9.25%.

Regarding `CN(C)CCNCc1ccc(-c2ccc(-c3nc4cc(F)ccc4[nH]3)cc2)cc1`, the inhibition in test [1] came out at 9.57%; in test [2], 7.88%; in test [3] it was 5.4%.

With `CC(C)C[C@@H](/C=N/N1CC(=O)NC1=O)NC(=O)[C@H](CC(C)C)NC(=O)c1ccc(OCCN2CCOCC2)cc1`, the inhibition in test [1] was -0.34%; in test [2] it was 2.99%; in test [3], 1.11%.

Regarding `COc1cc2c(cc1OC)C(C)(C)CN1Cc3c(c(CO)c(OC)c(OC)c3OC)CC21` (stereo not given), the figures for the inhibition in test [1], in test [2] and in test [3] were 4.54%, 3.72% and 4.31%, respectively.

As for `COc1ccc(C(=O)N2CCN(c3ccc([N+](=O)[O-])c(NC4CC4)c3)CC2)cc1Br`, the figures for the inhibition in test [1], in test [2] and in test [3] were 14.4%, 14.1% and 12.6%, respectively.

Turning to `COc1ccc(-c2cnc3ccc(NCc4ccc(S(N)(=O)=O)cc4)nn23)cc1`, the inhibition in test [1] worked out at 3.11%; in test [2] it was 3.14%; in test [3], 12.6%.

In the case of `CC(C)NCc1ccc(-c2cccc(NC(=O)c3ccc(F)cc3)c2)cc1`, the inhibition in test [1] is 6.57%; in test [2], 9.15%; in test [3] it was 6.89%.

For `O=C(/C=C/c1ccc(Cl)c(Cl)c1)N1CCC(CCCN2CCC(c3c[nH]c4ccc(O)cc34)CC2)CC1`, the inhibition in test [1] was found to be 25.3%; in test [2], 17.4%; in test [3] it was 14%.

For the compound `CN=C(N)c1ccc(NC(=O)C=Cc2ccc(C(=O)Nc3ccc(C(N)=NC)cc3)cc2)cc1`, the inhibition in test [1] came to 9.91%; in test [2], 15.9%; in test [3], 4.6%.

In the case of `COc1ccc2[nH]cc(C3CCN(CCCCNC(=O)c4ccc(NC(=O)c5ccc(Cl)cc5)cc4)CC3)c2c1`, the inhibition came to 4.59% in test [1], 4.04% in test [2] and 5.72% in test [3].

Take `Cc1cc(N2CCCC2)nc(Nc2ccc(NC(=O)c3ccc(Br)o3)cc2)n1`: the values for the inhibition in test [1], in test [2] and in test [3] were 4.16%, 9.42% and 5.64%, respectively.

Take `O=C(Nc1ccnc(N2CCCN(Cc3cccc(O)c3)CC2)c1)c1ccc(F)cc1`: the inhibition in test [1] is 2.79%; in test [2], 0.77%; in test [3], 4.83%.

`CN1CCN(CCCN(Cc2csc(-c3ccc(CNCc4ccccc4)cc3)n2)C(=O)Nc2cc(Cl)cc(Cl)c2)CC1`: the values for the inhibition in test [1], in test [2] and in test [3] were 9.09%, 6.74% and 7.7%, respectively.

In the case of `CN(C)c1ccc(CN2CCC(NC(=O)c3ccc(-c4ccccc4F)s3)CC2)cc1`, the inhibition is -0.33% in test [1], -1.02% in test [2] and -6.69% in test [3].

As for `O=C(NCCCCN1CCC(c2ccc(OC(F)(F)F)cc2)CC1)c1ccc(NC(=O)c2ccc(Cl)cc2)cc1`, the inhibition was -1.27% in test [1], 0.81% in test [2] and -1.72% in test [3].

As to `FC(F)(F)CNc1nc(Nc2ccc3ncccc3c2)nc2[nH]ccc12`, the figures for the inhibition in test [1], in test [2] and in test [3] were 21.8%, 17.9% and 8.14%, respectively.

As to `CCCCN(CCCC)CCOc1cc2c(cc1OC)CCN2C(=O)/C=C/c1ccccc1Cl`, the inhibition in test [1] is 1.13%; in test [2], 1.58%; in test [3], -0.32%.

Turning to `COc1cc2nccc(Nc3cc(C)cc(O)c3)c2cc1OC`, the values for the inhibition in test [1], in test [2] and in test [3] were 2.64%, 3.99% and 0.8%, respectively.

Take `CC(C)(C)CNc1noc(-c2sccc2Br)n1`: the inhibition in test [1] is -0.27%; in test [2] it was -0.43%; in test [3] it was -0.7%.

Take `CC(C)(C)c1cc(C(=O)N2CCN(c3ncccc3C(F)(F)F)CC2)n(Cc2ccccc2)n1`: the inhibition was 5.66% in test [1], 6.48% in test [2] and 4.37% in test [3].

Take `Cc1ccc(-n2c(Cc3cccc4ccccc34)nnc2SCCC#N)c(C)c1`: the inhibition was found to be 5.99% in test [1], 5.29% in test [2] and 8.9% in test [3].

On to `N=C(N)NN=Cc1ccc2c(ccc3ccccc32)c1`, for which the results for the inhibition in test [1], in test [2] and in test [3] were 7.03%, 8.19% and 3.76%, respectively.

Consider `O=C(C=Cc1ccc(-c2ccccc2)cc1)N1CCC(CCN2CCC(c3c[nH]c4ccccc34)CC2)CC1`, for which the inhibition is 2.14% in test [1], 9.22% in test [2] and -1.2% in test [3].

For the compound `COc1ccc2c(=NN=Cc3cccnc3)cc(C)[nH]c2c1`, the inhibition in test [1] is 1.93%; in test [2], 0.44%; in test [3] it was 1.52%.

Turning to `Nc1ccncc1C(=O)NCCCCN1CCN(c2nsc3ccccc23)CC1`, the results for the inhibition in test [1], in test [2] and in test [3] were -0.32%, 0.47% and -1.16%, respectively.

With `CCC1(CC)C(=O)N=C(N2CCCCC2)N(C)C1=O`, the results for the inhibition in test [1], in test [2] and in test [3] were 19%, 14.2% and 5.99%, respectively.

For the compound `Cn1ncc2c3c(CCN4CCC(NCc5cc6c(cn5)OCCO6)CC4)c(Cl)cnc3ccc21`, the results for the inhibition in test [1], in test [2] and in test [3] were 1.09%, 1.93% and -0.85%, respectively.

For the compound `COc1ccc(CC(=O)NC(CCN2CCC3(CC2)CN(S(C)(=O)=O)c2ccccc23)c2ccc(Cl)c(Cl)c2)cc1OC` (stereo not given), the inhibition in test [1] amounted to 3.24%; in test [2] it was 3.56%; in test [3], 2.27%.

In the case of `Cc1ccc2c(=O)n(C)c(=O)n(C)c2n1`, the inhibition in test [1] was determined as 6.05%; in test [2] it was 2.94%; in test [3], 1.62%.

`Cc1cc([N+](=O)[O-])ccc1NC(=O)Nc1cccc(C(F)(F)F)c1`: the inhibition came out at 5.58% in test [1], 3.9% in test [2] and 4.81% in test [3].

Consider `COc1ccc2c(c1)Nc1ccc(Cl)cc1C2N` (stereo not given), for which the inhibition in test [1] was 3.78%; in test [2], 1.62%; in test [3], 0.48%.

The values above are taken from ChEMBL document CHEMBL3433997, “St. Jude Leishmania screening dataset” (2016).
